Several values for one entry are separate records, joined by “and”; a condition that tells them apart may be missing. Identical values can stand only once. More than one record can exist for a structure, and the calls need not agree. Activity calls are given as the source filed them. How the source made its calls: active means hit-call score of the fitted dose curve at least 0.9, where 1 is the maximum; inactive means score below 0.9.

Read-out in one assay: Monocyte Chemoattractant Protein-1 (MCP1), CCL2 (gene 6347)
Description: BSK_IMphg_MCP1: BioMAP Diversity Plus: IMphg Assay for Monocyte Chemoattractant Protein-1 (MCP1) Biomarker Activity (AID 2284253). As to conditions: primary human endothelial cells with macrophages. In a few lines:
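Human venular endothelial cells co-cultured with macrophages; MCP-1 measured by ELISA 24 hours post-dose and fitted against DMSO. Cytotoxicity monitored by SRB total-protein staining in parallel cultures.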
For the compound `OCCCC(F)(F)C(F)(F)C(F)(F)F`, the outcome was inactive.
With `O=C(O)C(F)(F)C(F)(F)OC(F)(F)F`, the result was inactive.
Consider `OCC(F)(F)C(F)(F)C(F)(F)C(F)F`, for which the result was inactive.
Take `O=C(CC(=O)C(F)(F)C(F)(F)F)C(F)(F)F`: the result was inactive.
`O=C(Cl)C(F)(F)C(F)(F)C(F)(F)C(F)(F)C(F)(F)C(F)(F)C(F)(F)C(F)(F)F`: the AC50 was 51.4 µM (active) and the result was inactive.
In the case of `C=C(C)C(=O)OCC(F)(F)C(F)(F)C(F)(F)F`, the result was inactive.
As to `FC(F)(F)C(F)(F)C(F)(F)C(F)(F)C(F)(F)C(F)(F)CCS`, the outcome was inactive.
As for `FC(F)(F)C(F)(F)C(F)(F)C(F)(F)C(F)(F)C(F)(F)C(F)(F)C(F)(F)CCS`, the outcome was inactive.
Regarding `OCCCC(F)(F)C(F)(F)C(F)(F)C(F)(F)C(F)(F)C(F)(F)C(F)(F)F`, the AC50 was 52 µM (active) and 24.2 µM (active).
Take `CCO[Si](CCC(F)(F)C(F)(F)C(F)(F)C(F)(F)C(F)(F)C(F)(F)F)(OCC)OCC`: the result was inactive.
With `FC(F)(F)C(F)(F)C(F)(F)CI`, the outcome was inactive.
Still for that read-out and setting: in the case of `O=S(=O)(O)C(F)(F)C(F)(F)C(F)(F)C(F)(F)C(F)(F)C(F)(F)C(F)(F)F` it was “inactive”; in that of `O=C(O)C(F)(F)C(F)(F)C(F)(F)C(F)(F)F`, “inactive”.
The same measure, in the same setting: in the case of `O=C(O)C(F)(F)C(F)(F)C(F)(F)F` it was “inactive”.
For `FC(F)(F)C(F)(F)C(F)(F)C(F)(F)C(F)(F)C(F)(F)C(F)(F)C(F)(F)F`, the result was inactive.
`FC(F)(F)C(F)(F)C(F)(F)C(F)(F)CCI`: the result was inactive.
Turning to `O=S(=O)(OCC(F)F)C(F)(F)F`, the outcome was inactive.
On to `CCCCCCCCC(F)(F)C(F)(F)C(F)(F)C(F)(F)C(F)(F)C(F)(F)F`, for which the outcome was inactive.
As for `C=CC(F)(F)C(F)(F)C(F)(F)C(F)(F)C(F)(F)C(F)(F)C(F)(F)C(F)(F)F`, the result was inactive.
With `COC(=O)CCC(F)(F)C(F)(F)C(F)(F)C(F)(F)F`, the result was inactive.
As for `CC(C)(C)C(=O)CC(=O)C(F)(F)C(F)(F)C(F)(F)F`, the outcome was inactive.
As for `FC(F)(F)C(F)(F)CNCC(F)(F)C(F)(F)F`, the result was inactive.
Same read-out and setting: with `O=P(O)(O)OCCC(F)(F)C(F)(F)C(F)(F)C(F)(F)C(F)(F)C(F)(F)F` the entry was “inactive”; with `FC1CC(F)(F)C(F)(F)C1(F)F` (configuration not stated), “inactive”; with `FC(F)(F)C(F)(F)C(F)(F)N(C(F)(F)C(F)(F)C(F)(F)F)C(F)(F)C(F)(F)C(F)(F)F`, “inactive”.
For `OCC(F)(F)C(F)(F)C(F)(F)C(F)(F)C(F)(F)C(F)F`, the outcome was inactive.
Take `C=CC(=O)OCC(F)(F)C(F)(F)C(F)(F)C(F)(F)COC(=O)C=C`: the half-maximal activity concentration (AC50) is 30 µM (active).
For `O=C(O)C(F)(F)C(F)(F)C(F)(F)C(F)(F)C(F)(F)C(F)(F)C(F)(F)C(F)(F)Cl`, the AC50 is 48.6 µM (active).
Consider `O=C(O)C(F)(F)C(F)(F)F`, for which the result was inactive.
As to `N=C(N)C(F)(F)C(F)(F)C(F)(F)C(F)(F)C(F)(F)C(F)(F)C(F)(F)F`, the outcome was inactive.

Read-out in a further assay: Interleukin-8 (IL8), CXCL8 (gene 3576)
Description: BSK_KF3CT_IL8: BioMAP Diversity Plus: KF3CT Assay for Interleukin-8 (IL8) Biomarker Activity (AID 2284254). The following applies: primary human keratinocytes with fibroblasts. In a few lines:
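IL-8 read-out: ELISA, 24 h post-dose, human skin primary co-culture (keratinocytes + foreskin fibroblasts). DMSO = baseline; positive-direction fit.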
As for `OCCCC(F)(F)C(F)(F)C(F)(F)F`, the outcome was inactive.
On to `O=C(O)C(F)(F)C(F)(F)OC(F)(F)F`, for which the result was inactive.
As for `OCC(F)(F)C(F)(F)C(F)(F)C(F)F`, the outcome was inactive.
Regarding `O=C(CC(=O)C(F)(F)C(F)(F)F)C(F)(F)F`, the outcome was inactive.
Consider `O=C(Cl)C(F)(F)C(F)(F)C(F)(F)C(F)(F)C(F)(F)C(F)(F)C(F)(F)C(F)(F)F`, for which the AC50 is 30 µM (active) and the outcome was inactive.
Turning to `C=C(C)C(=O)OCC(F)(F)C(F)(F)C(F)(F)F`, the outcome was inactive.
Take `FC(F)(F)C(F)(F)C(F)(F)C(F)(F)C(F)(F)C(F)(F)CCS`: the result was inactive.
The same measure, in the same setting: with `FC(F)(F)C(F)(F)C(F)(F)C(F)(F)C(F)(F)C(F)(F)C(F)(F)C(F)(F)CCS` the entry was “inactive”.
In the case of `OCCCC(F)(F)C(F)(F)C(F)(F)C(F)(F)C(F)(F)C(F)(F)C(F)(F)F`, the AC50 was 49.3 µM (active) and 46.4 µM (active).
With `CCO[Si](CCC(F)(F)C(F)(F)C(F)(F)C(F)(F)C(F)(F)C(F)(F)F)(OCC)OCC`, the result was inactive.
`FC(F)(F)C(F)(F)C(F)(F)CI`: the outcome was inactive.
On to `O=S(=O)(O)C(F)(F)C(F)(F)C(F)(F)C(F)(F)C(F)(F)C(F)(F)C(F)(F)F`, for which the outcome was inactive.
Same read-out and setting: in the case of `O=C(O)C(F)(F)C(F)(F)C(F)(F)C(F)(F)F` it was “inactive”.
With `O=C(O)C(F)(F)C(F)(F)C(F)(F)F`, the outcome was inactive.
With `FC(F)(F)C(F)(F)C(F)(F)C(F)(F)C(F)(F)C(F)(F)C(F)(F)C(F)(F)F`, the outcome was inactive.
Turning to `FC(F)(F)C(F)(F)C(F)(F)C(F)(F)CCI`, the result was inactive.
Regarding `O=S(=O)(OCC(F)F)C(F)(F)F`, the outcome was inactive.
`CCCCCCCCC(F)(F)C(F)(F)C(F)(F)C(F)(F)C(F)(F)C(F)(F)F`: the outcome was inactive.
The same measure, in the same setting: with `C=CC(F)(F)C(F)(F)C(F)(F)C(F)(F)C(F)(F)C(F)(F)C(F)(F)C(F)(F)F` the entry was “inactive”.
Regarding `COC(=O)CCC(F)(F)C(F)(F)C(F)(F)C(F)(F)F`, the result was inactive.
Consider `CC(C)(C)C(=O)CC(=O)C(F)(F)C(F)(F)C(F)(F)F`, for which the result was inactive.
For `FC(F)(F)C(F)(F)CNCC(F)(F)C(F)(F)F`, the outcome was inactive.
`O=P(O)(O)OCCC(F)(F)C(F)(F)C(F)(F)C(F)(F)C(F)(F)C(F)(F)F`: the result was inactive.
For `FC1CC(F)(F)C(F)(F)C1(F)F` (configuration not stated), the outcome was inactive.
Consider `FC(F)(F)C(F)(F)C(F)(F)N(C(F)(F)C(F)(F)C(F)(F)F)C(F)(F)C(F)(F)C(F)(F)F`, for which the result was inactive.
`OCC(F)(F)C(F)(F)C(F)(F)C(F)(F)C(F)(F)C(F)F`: the result was inactive.
On to `C=CC(=O)OCC(F)(F)C(F)(F)C(F)(F)C(F)(F)COC(=O)C=C`, for which the AC50 is 17.3 µM (active) and 18.9 µM (active).
For the compound `O=C(O)C(F)(F)C(F)(F)C(F)(F)C(F)(F)C(F)(F)C(F)(F)C(F)(F)C(F)(F)Cl`, the AC50 is 55.2 µM (active) and 45.8 µM (active).
As to `O=C(O)C(F)(F)C(F)(F)F`, the outcome was inactive.
With `N=C(N)C(F)(F)C(F)(F)C(F)(F)C(F)(F)C(F)(F)C(F)(F)C(F)(F)F`, the outcome was inactive.

These data come from PubChem BioAssay (EPA / NIEHS).
